Legend:
Assay in all cases: DAPPL (digital affinity profiling via proximity ligation, sequencing); 10 mM Tris-HCl pH 7.5, 50 mM NaCl, 1 mM DTT, 4% glycerol, room temperature, 30 min; GST-TFs on glutathione beads, 16-mer random dsDNA library, 0.1% formaldehyde crosslink after washing; high values mean tight binding
Settings in all cases: protein: recombinant; tags: N-terminal GST; dsDNA, one strand shown
FLI1 = target: T1, FLI1 (Homo sapiens, UniProt Q01543 1-452)
T1 sequence: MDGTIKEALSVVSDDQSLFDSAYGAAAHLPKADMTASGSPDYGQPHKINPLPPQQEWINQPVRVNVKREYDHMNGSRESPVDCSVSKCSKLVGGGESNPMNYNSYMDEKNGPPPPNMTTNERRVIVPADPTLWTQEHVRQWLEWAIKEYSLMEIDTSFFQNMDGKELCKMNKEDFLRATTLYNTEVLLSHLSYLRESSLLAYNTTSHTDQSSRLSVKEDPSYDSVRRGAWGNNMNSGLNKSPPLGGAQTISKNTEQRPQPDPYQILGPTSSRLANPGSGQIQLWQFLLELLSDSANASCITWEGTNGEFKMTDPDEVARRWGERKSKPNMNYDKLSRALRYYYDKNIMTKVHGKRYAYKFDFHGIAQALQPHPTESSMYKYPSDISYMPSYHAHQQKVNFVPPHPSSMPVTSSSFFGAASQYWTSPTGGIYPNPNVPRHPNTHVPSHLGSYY
Outline: (§1)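 After expression in yeast as GST fusions, human transcription factors were bound to glutathione beads, DNA-barcoded and mixed with a tag-only sample. The pools were incubated with 200 nmole of a 16-mer random double-stranded DNA library in Tris/NaCl/DTT/glycerol buffer (30 min, room temperature), washed and crosslinked with 0.1% formaldehyde. Proximity ligation with BsaI/T4 ligase ran for 1 h at 37 °C, before PCR amplification and sequencing on an Illumina NextSeq500. Binding signal is a hexamer's read frequency for a factor divided by its frequency for the tag-only sample.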

ELK1 = target: T2, ELK1 (Homo sapiens, UniProt P19419 1-428)
T2 sequence: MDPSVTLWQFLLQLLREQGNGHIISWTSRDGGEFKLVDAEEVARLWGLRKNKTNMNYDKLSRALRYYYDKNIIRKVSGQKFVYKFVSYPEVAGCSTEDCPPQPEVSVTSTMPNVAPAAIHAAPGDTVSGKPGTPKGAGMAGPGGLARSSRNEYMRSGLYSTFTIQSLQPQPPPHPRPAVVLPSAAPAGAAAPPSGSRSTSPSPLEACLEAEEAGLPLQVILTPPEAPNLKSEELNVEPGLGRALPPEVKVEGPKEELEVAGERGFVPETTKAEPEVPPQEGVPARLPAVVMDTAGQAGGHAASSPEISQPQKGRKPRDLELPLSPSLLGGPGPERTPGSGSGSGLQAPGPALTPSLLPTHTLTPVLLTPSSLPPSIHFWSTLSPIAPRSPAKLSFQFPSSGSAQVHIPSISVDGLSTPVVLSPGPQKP
Outline: as §1

GABPA = target: T3, GABPA (Homo sapiens, UniProt Q06546 1-454)
T3 sequence: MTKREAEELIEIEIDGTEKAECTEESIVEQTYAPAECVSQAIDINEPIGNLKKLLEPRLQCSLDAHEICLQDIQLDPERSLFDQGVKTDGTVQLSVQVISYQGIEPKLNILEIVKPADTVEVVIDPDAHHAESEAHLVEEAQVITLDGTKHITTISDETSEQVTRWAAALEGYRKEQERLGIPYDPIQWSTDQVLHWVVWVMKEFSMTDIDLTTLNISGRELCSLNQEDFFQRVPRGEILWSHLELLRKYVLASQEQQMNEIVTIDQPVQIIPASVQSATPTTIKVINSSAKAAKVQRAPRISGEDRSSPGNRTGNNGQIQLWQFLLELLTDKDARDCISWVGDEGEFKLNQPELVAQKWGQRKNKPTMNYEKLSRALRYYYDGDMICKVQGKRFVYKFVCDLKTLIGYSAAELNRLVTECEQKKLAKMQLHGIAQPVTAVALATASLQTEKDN
Outline: as §1

ERG = target: T4, ERG (Homo sapiens, UniProt P11308 1-479)
T4 sequence: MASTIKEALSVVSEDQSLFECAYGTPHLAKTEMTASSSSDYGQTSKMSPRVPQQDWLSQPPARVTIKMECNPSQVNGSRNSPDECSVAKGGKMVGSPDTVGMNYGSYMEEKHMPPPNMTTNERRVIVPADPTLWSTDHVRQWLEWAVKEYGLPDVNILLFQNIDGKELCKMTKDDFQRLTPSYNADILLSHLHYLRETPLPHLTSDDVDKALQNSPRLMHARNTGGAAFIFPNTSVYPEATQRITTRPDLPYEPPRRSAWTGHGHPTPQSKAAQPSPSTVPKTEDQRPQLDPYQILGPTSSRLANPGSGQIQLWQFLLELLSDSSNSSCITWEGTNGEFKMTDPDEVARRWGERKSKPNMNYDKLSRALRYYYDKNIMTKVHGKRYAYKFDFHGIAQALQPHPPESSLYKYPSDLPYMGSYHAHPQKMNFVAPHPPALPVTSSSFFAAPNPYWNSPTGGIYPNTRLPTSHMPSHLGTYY
Outline: as §1

ELF1 = ELF1 (Homo sapiens, UniProt P32519 1-619)
Outline: as §1

EHF = target: T5, EHF (Homo sapiens, UniProt Q9NZC4 1-300)
T5 sequence: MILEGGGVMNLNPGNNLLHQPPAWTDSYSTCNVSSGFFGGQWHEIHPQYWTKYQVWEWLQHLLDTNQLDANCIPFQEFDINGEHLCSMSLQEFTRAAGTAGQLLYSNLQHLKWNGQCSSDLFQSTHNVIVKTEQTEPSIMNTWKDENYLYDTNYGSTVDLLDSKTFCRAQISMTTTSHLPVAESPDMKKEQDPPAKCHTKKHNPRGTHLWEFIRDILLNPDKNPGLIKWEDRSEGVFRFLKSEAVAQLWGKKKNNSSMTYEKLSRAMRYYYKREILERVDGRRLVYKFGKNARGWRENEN
Outline: as §1

SPI1 = SPI1 (Homo sapiens, UniProt P17947 1-270)
Outline: as §1

SPIB = SPIB (Homo sapiens, UniProt Q01892 1-262)
Outline: as §1

ELK3 = target: T6, ELK3 (Homo sapiens, UniProt P41970 1-407)
T6 sequence: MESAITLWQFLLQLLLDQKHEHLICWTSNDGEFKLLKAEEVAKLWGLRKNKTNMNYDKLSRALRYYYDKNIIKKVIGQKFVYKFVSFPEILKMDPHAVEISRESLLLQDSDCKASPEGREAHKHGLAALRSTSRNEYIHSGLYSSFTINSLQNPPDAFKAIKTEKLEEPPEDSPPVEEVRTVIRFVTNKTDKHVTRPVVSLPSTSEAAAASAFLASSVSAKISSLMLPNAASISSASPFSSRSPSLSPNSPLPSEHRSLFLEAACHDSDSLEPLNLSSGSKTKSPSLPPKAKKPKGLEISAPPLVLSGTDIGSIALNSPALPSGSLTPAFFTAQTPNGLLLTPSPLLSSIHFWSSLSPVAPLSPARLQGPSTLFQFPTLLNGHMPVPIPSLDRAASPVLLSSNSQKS
Outline: as §1

Chain of SPIB (Q01892 whole entry): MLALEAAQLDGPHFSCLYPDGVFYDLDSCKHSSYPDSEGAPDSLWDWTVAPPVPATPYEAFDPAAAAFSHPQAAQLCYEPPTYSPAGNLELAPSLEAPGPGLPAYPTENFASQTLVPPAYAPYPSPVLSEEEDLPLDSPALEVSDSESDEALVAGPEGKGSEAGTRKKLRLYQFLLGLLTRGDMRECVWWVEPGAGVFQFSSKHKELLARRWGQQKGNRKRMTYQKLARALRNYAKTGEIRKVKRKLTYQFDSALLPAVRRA
Chain of ELF1 (P32519 whole entry): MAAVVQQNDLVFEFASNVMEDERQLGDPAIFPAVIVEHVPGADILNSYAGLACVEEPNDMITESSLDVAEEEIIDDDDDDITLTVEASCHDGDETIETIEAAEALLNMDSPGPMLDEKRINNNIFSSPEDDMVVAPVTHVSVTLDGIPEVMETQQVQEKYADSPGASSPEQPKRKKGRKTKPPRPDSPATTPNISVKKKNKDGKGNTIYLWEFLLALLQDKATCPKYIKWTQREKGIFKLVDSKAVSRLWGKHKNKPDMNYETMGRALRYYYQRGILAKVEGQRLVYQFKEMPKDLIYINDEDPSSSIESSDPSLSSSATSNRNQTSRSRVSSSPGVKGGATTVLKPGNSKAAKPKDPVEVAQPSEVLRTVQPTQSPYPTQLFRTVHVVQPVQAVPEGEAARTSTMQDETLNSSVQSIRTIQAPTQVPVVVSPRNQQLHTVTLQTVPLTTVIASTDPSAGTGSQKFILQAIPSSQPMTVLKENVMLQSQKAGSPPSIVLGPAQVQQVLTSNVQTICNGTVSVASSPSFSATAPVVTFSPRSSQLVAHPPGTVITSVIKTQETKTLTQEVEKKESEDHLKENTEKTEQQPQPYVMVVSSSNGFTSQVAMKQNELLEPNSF

| Sequence | binding signal (FLI1) | binding signal (ELK1) | binding signal (GABPA) | binding signal (ERG) | binding signal (ELF1) | binding signal (EHF) | binding signal (SPI1) | binding signal (SPIB) | binding signal (ELK3) |
| --- | --- | --- | --- | --- | --- | --- | --- | --- | --- |
| ATGACA | 1.34 fold enrichment (6-mer frequency, TF over GST control) | 1.32 fold enrichment (6-mer frequency, TF over GST control) | 1.45 fold enrichment (6-mer frequency, TF over GST control) | 1.32 fold enrichment (6-mer frequency, TF over GST control) | 1.39 fold enrichment (6-mer frequency, TF over GST control) | 1.32 fold enrichment (6-mer frequency, TF over GST control) | 1.29 fold enrichment (6-mer frequency, TF over GST control) | 1.32 fold enrichment (6-mer frequency, TF over GST control) | 1.3 fold enrichment (6-mer frequency, TF over GST control) |
| TGGTCT | 1.56 fold enrichment (6-mer frequency, TF over GST control) | 1.69 fold enrichment (6-mer frequency, TF over GST control) | 1.47 fold enrichment (6-mer frequency, TF over GST control) | 1.49 fold enrichment (6-mer frequency, TF over GST control) | 1.49 fold enrichment (6-mer frequency, TF over GST control) | 1.66 fold enrichment (6-mer frequency, TF over GST control) | 1.58 fold enrichment (6-mer frequency, TF over GST control) | 1.76 fold enrichment (6-mer frequency, TF over GST control) | 1.65 fold enrichment (6-mer frequency, TF over GST control) |
| TTTGCT | 1.25 fold enrichment (6-mer frequency, TF over GST control) | 1.17 fold enrichment (6-mer frequency, TF over GST control) | 1.29 fold enrichment (6-mer frequency, TF over GST control) | 1.18 fold enrichment (6-mer frequency, TF over GST control) | 1.21 fold enrichment (6-mer frequency, TF over GST control) | 1.18 fold enrichment (6-mer frequency, TF over GST control) | 1.21 fold enrichment (6-mer frequency, TF over GST control) | 1.24 fold enrichment (6-mer frequency, TF over GST control) | 1.25 fold enrichment (6-mer frequency, TF over GST control) |
| ACAATT | 1.33 fold enrichment (6-mer frequency, TF over GST control) | 1.27 fold enrichment (6-mer frequency, TF over GST control) | 1.15 fold enrichment (6-mer frequency, TF over GST control) | 1.32 fold enrichment (6-mer frequency, TF over GST control) | 1.32 fold enrichment (6-mer frequency, TF over GST control) | 1.23 fold enrichment (6-mer frequency, TF over GST control) | 1.23 fold enrichment (6-mer frequency, TF over GST control) | 1.2 fold enrichment (6-mer frequency, TF over GST control) | 1.25 fold enrichment (6-mer frequency, TF over GST control) |
| TATTGA | 1.1 fold enrichment (6-mer frequency, TF over GST control) | 1.16 fold enrichment (6-mer frequency, TF over GST control) | 1.09 fold enrichment (6-mer frequency, TF over GST control) | 1.13 fold enrichment (6-mer frequency, TF over GST control) | 1.18 fold enrichment (6-mer frequency, TF over GST control) | 1.15 fold enrichment (6-mer frequency, TF over GST control) | 1.05 fold enrichment (6-mer frequency, TF over GST control) | 1.11 fold enrichment (6-mer frequency, TF over GST control) | 1.01 fold enrichment (6-mer frequency, TF over GST control) |
| AACAAT | 1.31 fold enrichment (6-mer frequency, TF over GST control) | 1.29 fold enrichment (6-mer frequency, TF over GST control) | 1.32 fold enrichment (6-mer frequency, TF over GST control) | 1.28 fold enrichment (6-mer frequency, TF over GST control) | 1.29 fold enrichment (6-mer frequency, TF over GST control) | 1.26 fold enrichment (6-mer frequency, TF over GST control) | 1.32 fold enrichment (6-mer frequency, TF over GST control) | 1.29 fold enrichment (6-mer frequency, TF over GST control) | 1.32 fold enrichment (6-mer frequency, TF over GST control) |
| TTAACC | 1.2 fold enrichment (6-mer frequency, TF over GST control) | 1.25 fold enrichment (6-mer frequency, TF over GST control) | 1.18 fold enrichment (6-mer frequency, TF over GST control) | 1.21 fold enrichment (6-mer frequency, TF over GST control) | 1.31 fold enrichment (6-mer frequency, TF over GST control) | 1.24 fold enrichment (6-mer frequency, TF over GST control) | 1.23 fold enrichment (6-mer frequency, TF over GST control) | 1.33 fold enrichment (6-mer frequency, TF over GST control) | 1.3 fold enrichment (6-mer frequency, TF over GST control) |
| TACGAC | 1.33 fold enrichment (6-mer frequency, TF over GST control) | 1.2 fold enrichment (6-mer frequency, TF over GST control) | 1.29 fold enrichment (6-mer frequency, TF over GST control) | 1.26 fold enrichment (6-mer frequency, TF over GST control) | 1.27 fold enrichment (6-mer frequency, TF over GST control) | 1.23 fold enrichment (6-mer frequency, TF over GST control) | 1.25 fold enrichment (6-mer frequency, TF over GST control) | 1.22 fold enrichment (6-mer frequency, TF over GST control) | 1.36 fold enrichment (6-mer frequency, TF over GST control) |
